# The campaign covered roughly 5,600 compounds. About 4,500 (80%) were called active. So high a share suggests a set chosen from earlier hits. These entries were drawn from the full list. Unmarked numbers belong to inactive results. Rule as the data show it: active = inhibition above about 10%; inactive = the rest.
# Test: GDH-TPI coupling enzyme inhibitors, artefact control for M. tuberculosis FBA inhibitor project, biochemical, fluorescence, high throughput (AID 652141)
# Details: GDH-TPI coupled enzyme counterscreen, at 1 µM, hits give high values
row,Structure (SMILES),inhibition
1,N#Cc1c(N)n(CCOC(=O)c2ccc(Cl)cc2)c2nc3ccccc3nc12,27.5% (active)
2,Cc1ccc(-c2nc3ccccc3[nH]c2=O)cc1,61.1% (active)
3,O=C(NC1CCN(Cc2ccccc2)CC1)c1cc(Br)c(Br)[nH]1,"764% [above what the read-out allows, likely interference] (active)"
4,CCOC(=O)c1cc2cc(C)ccc2[nH]1,42.5% (active)
5,CCCCOc1ccc(-c2nnc(-c3ccco3)o2)cc1,140% (active)
6,CC1(C)CC(=O)c2cc(OCC(=O)NCC3CCCO3)ccc2O1 (stereo unspecified),-4.8%
7,Cc1ccc(-c2nc3ccccc3c(=O)n2-c2ccc(Br)cn2)cc1,98.6% (active)
8,COc1ccc2c3c(c(=O)oc2c1OCC(=O)C(C)(C)C)CCCC3,51% (active)
9,COCCN(CCOC)c1nc(N)c2c(N)nc3c(c2c1C#N)CC(=O)N3Cc1ccc(Cl)cc1,79% (active)
10,COc1ccc(C2NC(=O)c3ccccc3N2)cc1 (stereo unspecified),122% (active)
11,CCNC(=S)Nc1ccc2c(c1)c(=O)n(C)n2Cc1ccc(Cl)cc1,-3.99%
12,COCC(C)OC(=O)c1c(N)n(CCCN2CCOCC2)c2nc3ccccc3nc12 (stereo unspecified),-2.55%
13,O=C(c1cc(-c2ccco2)nc2ccccc12)N(Cc1nnc(-c2ccc(Cl)cc2)o1)C1CC1,72.7% (active)
14,Cn1cc(-c2ccccc2)cc(C#N)c1=O,79.8% (active)
15,Cc1coc2c1c(C)cc1oc(=O)c(CC(=O)NCC(=O)N[C@H](C(=O)O)C(C)C)c(C)c12,49.8% (active)
16,CN(C)CCCn1c(N)c(C#N)c2nc(C#N)c(C#N)nc21,76.3% (active)
17,Cc1cc(=O)oc2c1ccc1ccccc12,71.6% (active)
18,CCOc1ccc(-c2nnc(-c3ccco3)o2)cc1,65% (active)
19,CCCCN(CCCC)CC(O)Cn1c2ccccc2c(=O)c2ccccc21 (stereo unspecified),87.8% (active)
20,COCCCn1c(C(=O)NC2CCCCC2)cc2c(=O)n3cccc(C)c3nc21,53.1% (active)
21,COc1ccc(-c2nc3cc(C)ccn3c2NC2CCCCC2)cc1SC1CCCCC1,41.2% (active)
22,CCCCNc1c(-c2cccc(Sc3ccc(OC)cc3)c2)nc2ccccn12,32.5% (active)
23,COc1cccc(NC(=O)CN(C)CC(=O)Nc2ccc3c(c2)CCC3)c1,73.6% (active)
24,Cn1cccc1-c1nc2ccccc2n1C,9.72%
25,Cc1cc(OCC(=O)NCC(O)c2ccccc2)c2c(C)c(C)c(=O)oc2c1 (stereo unspecified),187% (active)
26,O=C1CC2(CCCCC2)Oc2ccc(OCC(=O)N3CCOCC3)cc21,0.92%

# — PubChem BioAssay AID652141 (The Scripps Research Institute Molecular Screening Center, 2013)
